Consider 39 compounds from PubChem BioAssay.

Where “and” joins values, the source holds several entries; their conditions need not be identical. Identical values can stand only once. Calls of active or inactive are those of the source.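 The calls were made as follows: active = thallium flux through the channel raised or lowered by more than 3 SD from vehicle-only wells, actives on both sides; inactive = the rest.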

The first experiment concerns R275C/beta2Delta. Description: BK channel mutant inhibitors and activators – cell-based, U2OS BacMam, thallium flux, beta subunits, selectivity assay, profiling panel (AID 1259406).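 Also: initial slope of Thallos dye fluorescence rise after thallium is added; log ratio against the mean of 0.3% DMSO vehicle wells on the same plate.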 To be noted: U2OS BacMam BK variants, at 30 µM.
In the case of `OCCN1CCN(CCCN2c3ccccc3Sc3ccc(C(F)(F)F)cc32)CC1`, the log fold change Tl+ flux was 0.0662 (inactive).

As to `NS(=O)(=O)c1cc2c(cc1Cl)NC=NS2(=O)=O`, the log fold change Tl+ flux was 0.0235 (inactive).

On to `O=C1C(CCS(=O)c2ccccc2)C(=O)N(c2ccccc2)N1c1ccccc1` (stereo not drawn), for which the log fold change Tl+ flux was -0.0044 (inactive).

For `Cc1ccc(-c2cc(C(F)(F)F)nn2-c2ccc(S(N)(=O)=O)cc2)cc1`, the log fold change Tl+ flux is -0.0274 (inactive).

`CN[C@H]1CC[C@@H](c2ccc(Cl)c(Cl)c2)c2ccccc21`: the log fold change Tl+ flux was -0.0453 (inactive) and -0.0183 (inactive).

As to `Cc1ccccc1C(OCCN(C)C)c1ccccc1` (stereo not drawn), the log fold change Tl+ flux is 0.0594 (inactive) and 0.0469 (inactive).

With `CCc1nc(N)nc(N)c1-c1ccc(Cl)cc1`, the log fold change Tl+ flux was 0.00565 (inactive).

Take `COc1cc2nc(N(C)CCCNC(=O)C3CCCO3)nc(N)c2cc1OC` (stereo not drawn): the log fold change Tl+ flux was -0.00473 (inactive).

For `CN(C)CCOC(c1ccc(Cl)cc1)c1ccccn1` (stereo not drawn), the log fold change Tl+ flux was 0.0559 (inactive).

Consider `N[C@@H](C(=O)N[C@@H]1C(=O)N2C(C(=O)O)=C(Cl)CS[C@H]12)c1ccccc1`, for which the log fold change Tl+ flux is 0.0124 (inactive).

On to `Nc1ncn([C@@H]2O[C@H](CO)[C@@H](O)[C@H]2O)c(=O)n1`, for which the log fold change Tl+ flux is 0.0218 (inactive).

With `NCc1ccc(S(N)(=O)=O)cc1`, the log fold change Tl+ flux is 0.176 (active).

On to `Cc1ncc([N+](=O)[O-])n1CC(C)O` (stereo not drawn), for which the log fold change Tl+ flux was -0.0048 (inactive).

`Cc1ccc(C)c(OCCCC(C)(C)C(=O)O)c1`: the log fold change Tl+ flux is 0.0312 (inactive).

Consider `CN1CCCC(n2nc(Cc3ccc(Cl)cc3)c3ccccc3c2=O)CC1` (stereo not drawn), for which the log fold change Tl+ flux is -0.0285 (inactive).

Turning to `NS(=O)(=O)c1cc2c(cc1C(F)(F)F)NC(Cc1ccccc1)NS2(=O)=O` (stereo not drawn), the log fold change Tl+ flux is 0.0558 (inactive).

For the compound `COC1=CC(=O)C[C@@H](C)[C@]12Oc1c(Cl)c(OC)cc(OC)c1C2=O`, the log fold change Tl+ flux is -0.00445 (inactive).

As for `Cc1cn([C@H]2C[C@H](N=[N+]=[N-])[C@@H](CO)O2)c(=O)[nH]c1=O`, the log fold change Tl+ flux was 0.0219 (inactive).

For the compound `CN(CCOc1ccc(CC2SC(=O)NC2=O)cc1)c1ccccn1` (stereo not drawn), the log fold change Tl+ flux is 0.0398 (inactive) and 0.0538 (inactive).

For `COc1ccc(OC)c(C(O)CNC(=O)CN)c1` (stereo not drawn), the log fold change Tl+ flux was -0.0183 (inactive).

For `OC(CCN1CCCC1)(c1ccccc1)C1CCCCC1` (stereo not drawn), the log fold change Tl+ flux is -0.0288 (inactive).

With `NC(=O)N1c2ccccc2CC(=O)c2ccccc21`, the log fold change Tl+ flux was 0.1 (active).

Take `CCCNCC(O)COc1ccccc1C(=O)CCc1ccccc1` (stereo not drawn): the log fold change Tl+ flux is 0.136 (active).

Consider `C/C=C/C(=O)N(CC)c1ccccc1C`, for which the log fold change Tl+ flux is 0.013 (inactive).

On to `CCCCCCNC(=O)n1cc(F)c(=O)[nH]c1=O`, for which the log fold change Tl+ flux is -0.0282 (inactive).

Turning to `NC(=O)c1cnccn1`, the log fold change Tl+ flux was -0.0119 (inactive).

For the compound `CN(C)CCc1c[nH]c2ccc(C[C@H]3COC(=O)N3)cc12`, the log fold change Tl+ flux was -0.0113 (inactive).

For the compound `COc1ccccc1OCC(O)COC(N)=O` (stereo not drawn), the log fold change Tl+ flux is -0.018 (inactive).

As to `COC(=O)Nc1nc2ccc(C(=O)c3ccccc3)cc2[nH]1`, the log fold change Tl+ flux was -0.00163 (inactive).

On to `CCn1cc(C(=O)O)c(=O)c2cc(F)c(N3CCN(C)CC3)cc21`, for which the log fold change Tl+ flux was -0.0279 (inactive).

Consider `Cn1cnc([N+](=O)[O-])c1Sc1ncnc2nc[nH]c12`, for which the log fold change Tl+ flux is -0.053 (inactive).

For `c1ccc2[nH]c(-c3cscn3)nc2c1`, the log fold change Tl+ flux is -0.0148 (inactive).

In the case of `Cc1onc(-c2c(Cl)cccc2Cl)c1C(=O)N[C@@H]1C(=O)N2[C@@H]1SC(C)(C)[C@@H]2C(=O)O`, the log fold change Tl+ flux was 0.00693 (inactive).

With `Clc1ccc2c(c1)C(N1CCNCC1)=Nc1ccccc1O2`, the log fold change Tl+ flux was 0.0319 (inactive).

`CO[C@@]1(NC(=O)Cc2cccs2)C(=O)N2C(C(=O)O)=C(COC(N)=O)CS[C@@H]21`: the log fold change Tl+ flux is -0.0512 (inactive).

Regarding `CCc1cccc2c3c([nH]c12)C(CC)(CC(=O)O)OCC3` (stereo not drawn), the log fold change Tl+ flux is 0.0673 (inactive).

As for `CC(C)(C)NCC(O)COc1cccc2c1C[C@H](O)[C@H](O)C2` (stereo partly drawn), the log fold change Tl+ flux is 0.0276 (inactive).

With `O=S(=O)(O)CCS`, the log fold change Tl+ flux is -0.00238 (inactive).

Regarding `O=c1[nH]cc(F)c(=O)[nH]1`, the log fold change Tl+ flux was -0.0331 (inactive).

A further experiment relates to R275C/beta4. The experiment is described as above. To be noted: U2OS BacMam BK variants, at 30 µM.
For the compound `OCCN1CCN(CCCN2c3ccccc3Sc3ccc(C(F)(F)F)cc32)CC1`, the log fold change Tl+ flux is 0.23 (active).

`NS(=O)(=O)c1cc2c(cc1Cl)NC=NS2(=O)=O`: the log fold change Tl+ flux was 0.0288 (inactive).

For the compound `O=C1C(CCS(=O)c2ccccc2)C(=O)N(c2ccccc2)N1c1ccccc1` (stereo not drawn), the log fold change Tl+ flux is -0.0311 (inactive).

Take `Cc1ccc(-c2cc(C(F)(F)F)nn2-c2ccc(S(N)(=O)=O)cc2)cc1`: the log fold change Tl+ flux was -0.00588 (inactive).

Consider `CN[C@H]1CC[C@@H](c2ccc(Cl)c(Cl)c2)c2ccccc21`, for which the log fold change Tl+ flux is 0.997 (active) and 0.996 (active).

For the compound `Cc1ccccc1C(OCCN(C)C)c1ccccc1` (stereo not drawn), the log fold change Tl+ flux is 0.0108 (inactive) and 0.0539 (inactive).

As for `CCc1nc(N)nc(N)c1-c1ccc(Cl)cc1`, the log fold change Tl+ flux was -0.00455 (inactive).

Consider `COc1cc2nc(N(C)CCCNC(=O)C3CCCO3)nc(N)c2cc1OC` (stereo not drawn), for which the log fold change Tl+ flux is -0.0149 (inactive).

Consider `CN(C)CCOC(c1ccc(Cl)cc1)c1ccccn1` (stereo not drawn), for which the log fold change Tl+ flux was 0.0288 (inactive).

Consider `N[C@@H](C(=O)N[C@@H]1C(=O)N2C(C(=O)O)=C(Cl)CS[C@H]12)c1ccccc1`, for which the log fold change Tl+ flux is -0.0176 (inactive).

Turning to `Nc1ncn([C@@H]2O[C@H](CO)[C@@H](O)[C@H]2O)c(=O)n1`, the log fold change Tl+ flux was 0.000291 (inactive).

As for `NCc1ccc(S(N)(=O)=O)cc1`, the log fold change Tl+ flux is -0.0166 (inactive).

Consider `Cc1ncc([N+](=O)[O-])n1CC(C)O` (stereo not drawn), for which the log fold change Tl+ flux is -0.0387 (inactive).

Consider `Cc1ccc(C)c(OCCCC(C)(C)C(=O)O)c1`, for which the log fold change Tl+ flux was -0.0122 (inactive).

In the case of `CN1CCCC(n2nc(Cc3ccc(Cl)cc3)c3ccccc3c2=O)CC1` (stereo not drawn), the log fold change Tl+ flux was 0.0595 (inactive).

Turning to `NS(=O)(=O)c1cc2c(cc1C(F)(F)F)NC(Cc1ccccc1)NS2(=O)=O` (stereo not drawn), the log fold change Tl+ flux was -0.00759 (inactive).

With `COC1=CC(=O)C[C@@H](C)[C@]12Oc1c(Cl)c(OC)cc(OC)c1C2=O`, the log fold change Tl+ flux was -0.0288 (inactive).

Turning to `Cc1cn([C@H]2C[C@H](N=[N+]=[N-])[C@@H](CO)O2)c(=O)[nH]c1=O`, the log fold change Tl+ flux is 0.00485 (inactive).

Turning to `CN(CCOc1ccc(CC2SC(=O)NC2=O)cc1)c1ccccn1` (stereo not drawn), the log fold change Tl+ flux was 0.0706 (inactive) and 0.0705 (inactive).

Consider `COc1ccc(OC)c(C(O)CNC(=O)CN)c1` (stereo not drawn), for which the log fold change Tl+ flux is 0.00841 (inactive).

`OC(CCN1CCCC1)(c1ccccc1)C1CCCCC1` (stereo not drawn): the log fold change Tl+ flux is 0.068 (inactive).

Take `NC(=O)N1c2ccccc2CC(=O)c2ccccc21`: the log fold change Tl+ flux is -0.00127 (inactive).

Turning to `CCCNCC(O)COc1ccccc1C(=O)CCc1ccccc1` (stereo not drawn), the log fold change Tl+ flux was 0.153 (active).

As for `C/C=C/C(=O)N(CC)c1ccccc1C`, the log fold change Tl+ flux is -0.00282 (inactive).

On to `CCCCCCNC(=O)n1cc(F)c(=O)[nH]c1=O`, for which the log fold change Tl+ flux was -0.000915 (inactive).

On to `NC(=O)c1cnccn1`, for which the log fold change Tl+ flux is -0.0116 (inactive).

In the case of `CN(C)CCc1c[nH]c2ccc(C[C@H]3COC(=O)N3)cc12`, the log fold change Tl+ flux was 0.00246 (inactive).

Turning to `COc1ccccc1OCC(O)COC(N)=O` (stereo not drawn), the log fold change Tl+ flux was 0.0404 (inactive).

On to `COC(=O)Nc1nc2ccc(C(=O)c3ccccc3)cc2[nH]1`, for which the log fold change Tl+ flux is -0.0663 (inactive).

Consider `CCn1cc(C(=O)O)c(=O)c2cc(F)c(N3CCN(C)CC3)cc21`, for which the log fold change Tl+ flux is 0.00214 (inactive).

On to `Cn1cnc([N+](=O)[O-])c1Sc1ncnc2nc[nH]c12`, for which the log fold change Tl+ flux is -0.0246 (inactive).

As for `c1ccc2[nH]c(-c3cscn3)nc2c1`, the log fold change Tl+ flux is -0.00629 (inactive).

With `Cc1onc(-c2c(Cl)cccc2Cl)c1C(=O)N[C@@H]1C(=O)N2[C@@H]1SC(C)(C)[C@@H]2C(=O)O`, the log fold change Tl+ flux was -0.0254 (inactive).

For the compound `Clc1ccc2c(c1)C(N1CCNCC1)=Nc1ccccc1O2`, the log fold change Tl+ flux is 0.0104 (inactive).

As for `CO[C@@]1(NC(=O)Cc2cccs2)C(=O)N2C(C(=O)O)=C(COC(N)=O)CS[C@@H]21`, the log fold change Tl+ flux is 0.0012 (inactive).

As to `CCc1cccc2c3c([nH]c12)C(CC)(CC(=O)O)OCC3` (stereo not drawn), the log fold change Tl+ flux is 0.0823 (inactive).

In the case of `CC(C)(C)NCC(O)COc1cccc2c1C[C@H](O)[C@H](O)C2` (stereo partly drawn), the log fold change Tl+ flux was -0.0328 (inactive).

Turning to `O=S(=O)(O)CCS`, the log fold change Tl+ flux was 0.0195 (inactive).

On to `O=c1[nH]cc(F)c(=O)[nH]1`, for which the log fold change Tl+ flux was -0.0876 (inactive).
